Screens from PubChem BioAssay.
Hits are enriched below; roughly 2.2% of the tested compounds scored in any of these assays.
CSC inhib – cancer stem cell inhibition; 300,000 tested, 1.1% active; cancer stem cell-like cells viability, luminescence; AID 2717; inhibition, % at 7.5 µM; in the data active = inhibition above about 75%; tested in HMLE shEcad cells
Shn3 inh set2 – Schnurri-3 reporter inhibition in Clone20 osteoblasts; Clone20 osteoblast Shn3 3'UTR firefly luciferase, 24 h; inhibition, % at 12.5 µM; 360,000 tested, 0.52% active;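 active = mean inhibition of at least 75% with every replicate also reaching 75%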
Calb FLC – affects C. albicans growth with fluconazole; C. albicans CaCi-2 (fluconazole-resistant clinical isolate) + fluconazole, Alamar Blue growth, 48 h; growth inhibition, % (no concentration beside the values); 300,000 tested, 0.57% active;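 active = growth inhibition above about 58% in most replicates, limit read from the data, passing the limit was not always enough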;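 also: all wells also contain fluconazole at 8 µg/ml as a sub-toxic cotreatment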
Beta apoptosis – beta cell apoptosis inhibition. INS-1E cytokine-induced death, ATP luminescence, 48 h; percent of positive-control rescue, neutral wells zero. protection from apoptosis, % (test concentration not listed). 300,000 tested, 0.8% active. AID 435005;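 active = Every replicate reaches about 75%, or at least half do and their mean reaches it too, limit read from the data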;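 also: higher means more ATP so stronger rescue from cytokine killing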
PfHsp90 set2 – inhibits growth of yeast expressing Plasmodium falciparum Hsp90 | S. cerevisiae expressing PfHsp90, BacTiter-Glo ATP, 48 h; yeast lacking PDR1 and PDR3 efflux regulators | inhibition, % at 9.4 µM | 310,000 tested, 0.32% active | AID 504621;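 active = every replicate shows inhibition above about 80%, whatever the replicate mean, limit read from the data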
Each line names hits and unclear results; the compound was inactive in the other large screens.

Cc1ccc2cc(/C=C(\C#N)C(N)=O)c(N3CCCCC3)nc2c1	none
CCN1/C(=C/c2ccc3cc(C)ccc3[n+]2CC)Sc2ccccc21	CSC inhib 102, Beta apoptosis 115, PfHsp90 set2 92 (no result: Calb FLC)
O=C(Nc1ccc(Oc2c(F)c(F)c(F)c(F)c2F)cc1)OC1CCN2Cc3ccccc3N=C12 (stereo not given)	CSC inhib 104
COc1ccc(C2=CSC3=NCCN23)cc1	none
CCOc1ccc(-n2c(SCC(=O)NCc3ccco3)nc3c(c2=O)SCC3)cc1	none (no result: Calb FLC, PfHsp90 set2)
Cc1ccc(Cl)cc1N1CCN(C(=O)c2cn(C)c(=O)c3c2c2ccccc2n3C)CC1	CSC inhib 88.1 (no result: Beta apoptosis)
CCN(CC)CCOc1ccc(/C(=C(\Cl)c2ccccc2)c2ccccc2)cc1	CSC inhib 102.7
O=C(Nc1nc2ccc(S(=O)(=O)N3CCCCC3)cc2s1)c1cccnc1	none (no result: PfHsp90 set2)
O=C(OCc1cn([C@@H]2CN(C(=O)C3CCCCC3)[C@@H](c3ccc(Cl)cc3)C[C@H]2O)nn1)c1ccccc1	none (no result: CSC inhib, Calb FLC, Beta apoptosis, PfHsp90 set2)
CCN(C(=O)COC(=O)CCC(=O)c1cccs1)c1c(N)n(Cc2ccccc2)c(=O)[nH]c1=O	none (no result: PfHsp90 set2)
CC[C@@]1(O)C(=O)OCc2c1cc1n(c2=O)Cc2cc3c(N)cccc3nc2-1	Beta apoptosis 98
Cc1cccc(C)c1NC(=O)CNC(=O)c1cn(-c2ccccc2)nc1-c1ccccc1	none (no result: Beta apoptosis)
CCOC(=O)c1ccc(N=c2sc(C(=O)OC)cc(=O)n2Cc2ccco2)cc1	CSC inhib 92.4
O=S(=O)(c1ccc(NC(=S)N/N=C/c2ccc(O)c(O)c2)cc1)N1CCOCC1	none
CC(C)c1cc(-c2cc(-c3ccccc3)on2)nc(NC2CCCC2)n1	CSC inhib 85
CC(=S)/C=C1\Sc2ccccc2N1C	Calb FLC 116.8
CCN1/C(=C/c2ccc3cc(C)ccc3[n+]2CC)Sc2cc(C)c(C)cc21	PfHsp90 set2 101 (no result: CSC inhib, Calb FLC, Beta apoptosis)
CCC(Oc1ccccc1)C(=O)Nc1ncc([N+](=O)[O-])s1 (stereo not given)	Calb FLC 93.9
Nc1ncnc2c1ncn2[C@@H]1O[C@H](CNS(=O)(=O)c2ccc3c(c2)CCN(C(=O)C(F)(F)F)C3)[C@@H](O)[C@H]1O	none (no result: CSC inhib, Calb FLC, Beta apoptosis)
CCC1CSC(Nc2ccc(C(=O)/C=C/c3cccc(C)c3)cc2)=N1 (stereo not given)	CSC inhib 87
COc1ccc(N(CC(=O)NC2CCCC2)C(=O)Cn2nnc(-c3ccc(OC)c(OC)c3)n2)c(OC)c1	none
COC(=O)c1cc(OC(=O)c2ccc(=O)[nH]c2)cc(C(=O)OC)c1	none
N#Cc1c(NC(=O)CSc2n[nH]c(Cc3ccccc3)n2)oc(-c2ccccc2)c1-c1ccccc1	CSC inhib 102 (no result: Beta apoptosis, PfHsp90 set2)
Cc1cc(F)ccc1S(=O)(=O)NCC1CC2CCC1C2 (stereo not given)	none
Cc1ccc(NC(=O)CSCC(=O)N2CCN(c3cccc(C(F)(F)F)c3)CC2)cc1	none
CCOc1ccc(NC(=O)COC(=O)c2cc(C)oc2C)cc1	none (no result: Calb FLC)
O=C1C=C(Nc2cccnc2)c2ccccc2C1=O	none (no result: CSC inhib, Calb FLC, Beta apoptosis)
COc1cnc(-c2ccccn2)nc1N(C)C	Shn3 inh set2 89, Beta apoptosis 81
CC(C)(C)C(=O)C(CO)(Oc1ccc(Cl)cc1)n1cncn1 (stereo not given)	PfHsp90 set2 89
CCCCCc1cc(=O)oc2c(C(CCN3CCCC(C)C3)c3cc(OC)c(OC)c(OC)c3)c(OC)cc(OC)c12 (stereo not given)	CSC inhib 101.7, Beta apoptosis 109.6
Cc1ccc(-n2c(-c3ccccc3)c[n+]3c2CCC3)cc1	Calb FLC 96, Beta apoptosis 109
CCn1cc(C(=O)NC(C)C23CC4CC(CC(C4)C2)C3)cn1 (stereo not given)	none
CN(C)c1ccc(NC(=S)NC23CC4CC(CC(C4)C2)C3)cc1	Beta apoptosis 111 (no result: CSC inhib)
O=c1[nH]c(-c2ccccn2)nc(C(F)(F)F)c1Br	Calb FLC 108, PfHsp90 set2 90
O=C1C(Cl)=C(NCCc2ccccc2)C(=O)c2ccccc21	PfHsp90 set2 116.4 (no result: CSC inhib, Calb FLC, Beta apoptosis)
